Only a selection was taken, and hits are over-represented in it overall.
PI5P4Ka inh – inhibitors of human PI5P4K alpha; P48426; PI5P4Kalpha enzyme, ADP-Glo luminescence, 60 min; stronger effect = lower value; max response, %; actives 1.2% (n = 330,000); active = max response of -50% or lower; inconclusive = between -30% and -50%; inactive = -30% or higher; note: value at the top dose of about 77 µM
Target sequence (P48426 whole entry, looked up): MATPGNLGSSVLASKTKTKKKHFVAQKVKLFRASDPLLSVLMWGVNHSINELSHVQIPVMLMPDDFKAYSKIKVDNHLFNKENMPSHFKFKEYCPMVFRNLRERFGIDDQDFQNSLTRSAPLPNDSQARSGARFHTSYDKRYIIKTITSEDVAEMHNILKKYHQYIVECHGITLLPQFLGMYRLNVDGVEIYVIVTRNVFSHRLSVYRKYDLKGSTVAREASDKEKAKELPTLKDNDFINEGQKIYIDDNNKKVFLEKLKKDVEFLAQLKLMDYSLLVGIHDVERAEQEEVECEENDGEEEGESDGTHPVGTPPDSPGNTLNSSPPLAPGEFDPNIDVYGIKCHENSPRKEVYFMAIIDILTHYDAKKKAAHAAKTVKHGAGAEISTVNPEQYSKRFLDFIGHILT
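Enzyme plus substrate dispensed, test compounds pinned in, then ATP (5 microM final) added. After 60 min at RT, ADP-Glo reagent 1 for 45 min and reagent 2 for 30 min preceded luminescence imaging.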
PGK inhibitor – inhibitors of T. brucei phosphoglycerate kinase; P07378; PGK/GAPDH coupled, Kinase-Glo luminescence, 60 min; Potency, µM (top dose mostly 57.5 µM), for inactives: at the highest dose activity change, negative = inhibition, actives largely listed as inhibitors; actives 0.043% (n = 380,000); note: potency is the fitted concentration of half-maximal effect; nearly all actives have a fitted effect of over 60% in size
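Recombinant glycosomal PGK reaction used 1,3-bisphosphoglycerate generated in-well by GAPDH (100nM final) in 100mM TEA pH 7.6, 5mM MgCl2, 0.01% Tween-20. After 60 minutes at room temperature, ATP was read by Kinase-Glo Plus luminescence end-point.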
Pin1 inh – blocks the human prolyl isomerase Pin1; Pin1 FP peptide displacement, HiFluor488, 10 min; Potency, µM (titrated, usually from 115 µM), for inactives: top-dose activity, negative = inhibition, actives largely listed as inhibitors; actives 0.009% (n = 390,000); active = well fitted inhibition curve with a large enough effect in the polarisation, with a control signal flat, not every such curve was filed as active; inconclusive = small, poorly fitted or top-dose-only effect, or effect the other way, or a change in a side signal; inactive = no such curve, though single readings can be large or run the other way; the % refers to the polarisation; note: potency is the fitted concentration of half-maximal effect
Target sequence (Q13526 whole entry, looked up): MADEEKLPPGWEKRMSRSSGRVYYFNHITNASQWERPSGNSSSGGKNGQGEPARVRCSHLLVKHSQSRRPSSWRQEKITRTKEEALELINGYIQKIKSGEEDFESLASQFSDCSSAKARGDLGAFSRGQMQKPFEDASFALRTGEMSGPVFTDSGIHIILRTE
Tb PFK block – T. brucei PFK enzyme inhibition; O15648; T. brucei PFK, ADP-Glo luminescence; Potency, µM (series often up to 57.5 µM), without a hit: top-dose activity, negative = inhibition, hits mostly inhibitors; actives 0.17% (n = 330,000);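 note: potency is the fitted concentration of half-maximal effect; 0% = uninhibited 1x PFK enzyme wells and -100% = no-enzyme wells; nearly all actives have a fitted effect of over 60% in size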
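Activity is normalized to no-enzyme wells (full inhibition) and 1.25 nM enzyme wells (no inhibition). Reaction: 0.5 mM F6P, 0.1 mM ATP, 45 min RT, ADP-Glo luminescence; concentration-response curves fitted and classed by quality.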
PI4K2A block – inhibitors of human PI4K2A; Q9BTU6; purified PI4K2A, ADP-Glo luminescence, 1 h; stronger effect = lower value; activity change, negative = inhibition, % at 76.9 µM; actives 0.13% (n = 420,000); in the data active = activity change below about -50%; inconclusive = mostly about -30% to -49%;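 note: -100% = wells without enzyme as full effect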
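Compounds are screened against recombinant PI4K2A using PI as substrate and ATP, the latter dispensed at 300 microM. Reactions run one hour at ambient temperature before ADP-Glo detection; full inhibition defined by wells lacking enzyme.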
The depositor's hits bear a star; i = inactive; ? = inconclusive; nt = no result shown. Unless noted, calls come from the whole dose curve; as a rule, active = well fitted curve in the direction sought with a large enough effect; inconclusive = small, poorly fitted or top-dose-only effect, or another doubt; inactive = no such curve, though single readings can be large; an effect the other way counts as inactive or inconclusive. Unless noted, % is set by controls: 0 for no effect and ±100 for the full control effect.

SMILES	PI5P4Ka inh	PGK inhibitor	Pin1 inh	Tb PFK block	PI4K2A block
C#CCOCCOCCOCCNc1nc(N2CCN(C(=O)CCCCCCCCCCNC(=O)[C@@H](CCSC)n3cc(CCO)nn3)CC2)nc(N2CCN(C(=O)CCCCCCCCCCNC(=O)[C@H](CCSC)n3cc(CCO)nn3)CC2)n1	6.4	i	-0.7%	0.4%	-2.0
O=C(C[n+]1ccc2ccccc2c1)c1cccc2ccccc12	-11.8	i	-6.1%	-2.8%	-1.0
O=C(Nc1ccc(Cl)c(Cl)c1)Oc1ccc(NC(=O)c2ccco2)cc1	-27.4	-10.2%	-0.9%	13.5µM*	0.8
CCn1c(=O)c2c(nc(C=Cc3ccc(OC)c(OC)c3)n2C)n(CC)c1=O	nt	nt	nt	nt	-1.8
O=C(NCC1COc2ccccc2O1)c1ccc(NC(=O)c2cccc(F)c2)cc1 (stereo not given)	nt	nt	nt	nt	-4.1
CCC(c1nnc(SCc2nc3ccccc3s2)n1Cc1ccccc1)N(C)C (stereo not given)	8.1	-1.6%	17.3%	1.9%	-3.4
C=CCSC1=N/C(=C\c2cc(OCC)c(OC(C)=O)c([N+](=O)[O-])c2)C(=O)S1	-72.3*	-5.7%	nt	18.0%	-3.3
COc1ccc2nc(N3C(=O)/C(=C/c4ccccc4)NC3=S)sc2c1	-62.8*	-18.1%	?	-2.2%	0.1
N=C1/C(=C\c2ccc(SCc3ccco3)o2)C(=O)N=C2SC=NN12	-58.4*	-14.4%	?	-4.8%	-12.8
CCOc1ccccc1NC(=O)CSc1nc2nc(-c3cccs3)cc(C(F)(F)F)c2c(=O)[nH]1	?	-9.5%	38.1%	0.4%	2.2
CCCCCOc1ccccc1/C(=C\SC)n1ccnc1	nt	nt	nt	nt	3.2
Nc1ccc2nc(-c3ccccc3)sc2c1	-1.1	?	3.9%	nt	-54.9*
COc1ccc(/C=C/c2ccc(=O)n(Cc3ccccc3)n2)cc1	-51.1*	i	-25.4%	-3.6%	3.3
Cc1ccc(Nc2nnc(C)c(=O)[nH]2)cc1	-4.1	i	4.2%	0.2%	-3.6
Cc1ccc(Nc2ncc3c(=O)[nH][nH]c(=O)c3n2)cc1	-61.0*	-2.0%	0.4%	nt	-0.2
O=c1[nH]c(/C=C\c2ccc(O)cc2)nc(O)c1[N+](=O)[O-]	-89.4*	-18.7%	1.1%	18.5%	-10.0
COc1cc(NS(=O)(=O)c2ccc(NC(=S)NC(=O)/C=C/c3ccco3)cc2)ncn1	-56.5*	20µM*	?	17.5%	-6.8
Cc1c(N=Nc2c(-c3ccc([N+](=O)[O-])cc3)[nH]n(C(N)=S)c2=O)cccc1[N+](=O)[O-]	-62.5*	-19.2%	nt	10.9%	-4.7
O=Cc1ccc(-c2ccccc2C(=O)O)o1	13.5	3.9%	4.3%	1.6%	4.2
O=C(Cc1cccs1)N/N=C/C=C/c1ccco1	-58.2*	-3.5%	-17.1%	?	-14.6
CCOC(=O)C1=C(C)N(CCCC(=O)O)C(=O)NC1c1cccs1 (stereo not given)	-66.2*	-0.9%	-3.2%	nt	0.3
CCOc1ccc(C2C(C#N)=C(N)SC(N)=C2C#N)c(OCC)c1	-62.8*	-1.8%	?	-11.6%	1.3
CNC(=S)N/N=C/c1ccc(-c2ccc(Cl)c([N+](=O)[O-])c2)o1	-11.1	-4.2%	-13.2%	-15.8%	-5.4
COc1cccc(C2c3c(ncn(CCCN4CCOCC4)c3=N)Oc3ccc4ccccc4c32)c1 (stereo not given)	nt	nt	17.2%	nt	nt
Cc1c(Br)cc(F)c([S+](=O)([O-])N2CCN([S+](=O)([O-])c3ccc4c(c3)OCCO4)CC2)c1F	nt	nt	1.8%	nt	nt
SMILES	PI5P4Ka inh	PGK inhibitor	Pin1 inh	Tb PFK block	PI4K2A block
Cc1nnsc1C(=O)N/N=C/c1c(F)cccc1Cl	-2.5	6.4%	3.7%	4.6%	0.5
Cn1c(N)c(C(=O)Nc2cccc(Cl)c2)c(=O)n(C)c1=O	5.3	-3.2%	-2.6%	-1.8%	6.2
O=C(O)c1ccc(-c2ccc(/C=N/Nc3ccc([N+](=O)[O-])cc3)o2)cc1	-54.7*	-6.4%	?	-1.5%	-1.2
COc1ccccc1-c1nn2c(-c3ccco3)nnc2s1	nt	-5.4%	?	?	-4.5
O=C1C(Cl)=C(Nc2ccc3cn[nH]c3c2)C(=O)c2ccccc21	-87.3*	-2.9%	7.0%	?	-7.2
N=c1c2c(ccn1CCc1ccccc1)Oc1ccc3ccccc3c1C2c1ccccc1 (stereo not given)	nt	nt	26.8%	nt	nt
COc1cccc(C2c3c(ncn(-c4ccc(Br)cc4)c3=N)Oc3ccc4ccccc4c32)c1 (stereo not given)	nt	nt	64.1%	nt	nt
Cc1ccc(-n2c(SCC(=O)Nc3ccc4c5c(cccc35)CC4)nc(O)c(C)c2=O)cc1	-11.2	i	5.6%	6.4%	6.6
Cc1nc2c(c(=O)n1Cc1ccccc1Cl)c1nc3ccccc3nc1n2Cc1ccco1	nt	nt	nt	-23.6%	nt
Cc1cccc2c(N=Nc3ccc(S(=O)(=O)Nc4cccc(Cl)c4)cc3[N+](=O)[O-])c(O)[nH]c12	-71.2*	-5.7%	7.9%	-1.8%	-6.3
N#CC1(c2ccc(F)cc2)CCC(=O)CC1	nt	nt	nt	nt	2.2
Cn1c(N=Nc2ccccc2)nc2ccccc21	-74.3*	?	-2.9%	12µM*	-87.3*
O=C(Cn1cc([N+](=O)[O-])cn1)Nc1ccc(Cn2cc(Br)cn2)cc1	-10.7	1.8%	1.0%	26.9µM*	2.1
O=C1NC(=O)C([N+](=O)[O-])=C(O)C1=O	-65.0*	-9.7%	nt	nt	-4.1
O=S(=O)(c1ccc2c(c1)OCCO2)N1CCN(S(=O)(=O)c2ccccc2Cl)CC1	nt	nt	-15.4%	nt	nt
CCOc1cc(/C=N\NC(=O)C2C(=O)NCC2c2ccccc2)ccc1OC (stereo not given)	-5.3	i	-2.5%	-6.0%	6.9
Cc1[nH]c2ccccc2c1/C=C/c1nc2ccccc2c(=O)[nH]1	-63.3*	2.1%	58.9%	19.1%	-7.6
CC(C)Nc1cccc(S(=O)(=O)N2CCCN(S(=O)(=O)c3ccc4c(c3)OCCO4)CC2)c1	nt	nt	11.6%	nt	nt
CCOc1ccc(S(=O)(=O)Nc2ccc(C(=O)N/N=C/c3c(C)nn(-c4ccccc4)c3N3CCCC3)cc2)cc1	-73.9*	i	-0.6%	-2.2%	-2.4
C=CCn1c(SCC(=O)NC2CCCC2)nc2scc(-c3ccco3)c2c1=O	-83.4*	4.6%	83.6%	-2.1%	?
CC(C)C[C@H](NC1(C(=O)NC2CCCCC2)CCN(C(=O)OC(C)(C)C)CC1)C(=O)NCCc1c[nH]c2ccccc12	nt	nt	nt	nt	-2.2
C=CCN1C(=O)[C@H](CC(=O)N2CCOCC2)[C@@]2(C(=O)OCC)CCCC=C12	nt	nt	nt	nt	-2.2
Fc1ccc(Nc2cncc(-c3ccsc3)c2)cc1Cl	-22.5	nt	nt	nt	-50.3*
CC(C)(C)CC(=O)OCC(=O)[C@@]1(O)CC[C@H]2[C@@H]3CCC4=CC(=O)C=C[C@]4(C)[C@H]3[C@@H](O)C[C@@]21C	nt	nt	nt	nt	-0.8
C#CCOCCOCCOCCNc1nc(N2CCN(C(=O)CCCCCCCCCCNC(=O)[C@H](CO)n3cc(CCCSC)nn3)CC2)nc(N2CCN(C(=O)CCCCCCCCCCNC(=O)[C@H](CCCCN)n3cc(CCO)nn3)CC2)n1	-51.3*	18.2%	?	15.8%	-0.6
